# PubChem BioAssay (EPA / NIEHS)
# Activity calls are given as the source filed them. The calls were made as follows: active = hit-call score of the fitted dose curve at least 0.9, where 1 is the maximum; inactive = score below 0.9.
# Assay: ATG_CMV_CIS: Attagene CIS-FACTORIAL HepG2 Assay for human CMV (Internal Marker) (AID 2282928);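 also: endpoint acts as a background internal control marker rather than a target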
# Conditions: HepG2 CMV promoter reporter, transcription factor profiling; actives raise or lower the signal
# Method: ATG_CIS is a cell-based, multiplexed-readout assay that uses HepG2, a human liver cell line, with measurements taken at 24 hours after chemical dosing in a 24-well plate.ATG_CMV_CIS is one of 52 assay component(s) measured or calculated from the ATG_CIS assay. It is designed to make measurements of mRNA induction, a form of inducible reporter, as detected with fluorescence intensity signals by Reverse transcription polymerase chain reaction (RT-PCR) and Capillary electrophoresis technology.Data from the assay component ATG_CMV_CIS was analyzed into 1 assay endpoint. This assay endpoint, ATG_CMV_CIS, was analyzed with bidirectional fitting relative to DMSO as the negative control and baseline of activity. Using a type of inducible reporter, measures of mRNA for gain or loss-of-signal activity can be used to understand the background control at the transcription factor-level as they relate to the gene . Furthermore, this assay endpoint can be referred to as a secondary readout, because this assay has produced multiple assay endpoints where this one serves a background control function. To generalize the intended target to other relatable targets, this assay endpoint is annotated to the background measurement intended target family, where the subfamily is internal marker.
# Human liver HepG2 cells are transiently transfected with multiple reporter transcription units (MRTUs) in 6-well plates using FuGene 6 reagent (Roche; 3 ml FuGene/1 mg DNA). The MRTU constructs are regulated by a cis-regulating element (promoter). […] A major difference between the CIS and TRANS system is that in CIS activities of endogenous TFs are measured, whereas the TRANS assay evaluates changes in activities of exogenous, chimeric NR-Gal4 proteins. […] At the end of 24 hour incubation, total RNA was isolated using TriZol reagent (Invitrogen). The isolated RNA is then reverse-transcribed using oligo(dT) primer and Mo-MLV reverse transcriptase (Invitrogen) with DNAse I (Ambion) treatment for 30 min. The one-tenth of the produced cDNA was amplified by PCR using Taq DNA polymerase (Invitrogen) and two reporter sequence-specific primers. The PCR products were fluorescently labeled by primer extension with 6-arboxyfluorescein (6-FAM) 5'-labeled reporter sequence-specific primer (2 min at 95 C, 20 s at 68 C and 10 min at 72 C) and these products were digested with 5U of HpaI (New England Biolabs) for 2h at 37 C. The fragments were purified using Qiaquick PCR columns (Qiagen), analyzed on an ABI 3130xL genetic analyzer (Applied Biosystems) with peak positions identified by using a set of X-rhodamine (ROX)-labeled MapMarker1000 molecular weight standards (BioVentures). The raw capillary electrophoresis data was processed using Attagraph software (Attagene).
Compound,outcome,AC50
C[N+](C)(C)CC1CO1 (stereo not given),inactive,
CC(C)COC(=O)c1ccccc1C(=O)OCC(C)C,,67.5 µM (active)
N#CC(Br)(Br)C(N)=O,inactive,
ClCCOCCCl,inactive,
c1ccc2c(c1)oc1ccccc12,inactive,
O=C(N[C@H](c1ccccc1)[C@@H]1CN2CCC1CC2)c1c(Cl)ccc(C(F)(F)F)c1Cl,inactive,
CCNS(=O)(=O)C(F)(F)C(F)(F)C(F)(F)C(F)(F)C(F)(F)C(F)(F)C(F)(F)C(F)(F)F,inactive,
COC(=O)Nc1nc2ccccc2[nH]1,inactive,
[O-][Cl+]O,inactive,
CNC(=O)Oc1cccc2c1OC(C)(C)C2,inactive,
COC(=O)c1ccccc1N,inactive,
OCCOCCO,inactive,
Nc1ccc([N+](=O)[O-])cc1,inactive,
Clc1ccc(Cl)c(Cl)c1,inactive,
OCCCBr,inactive,
CCCCCCCCn1sccc1=O,,19.1 µM (active)
CO[C@@H]1[C@H](OC(=O)NC(=O)CCl)CC[C@]2(CO2)[C@H]1[C@@]1(C)O[C@@H]1CC=C(C)C,inactive,
O=C(O)C1C2CCC(O2)C1C(=O)O (stereo not given),,77.8 µM (active)
O=C(Oc1ccc(Br)cc1)N1CCN2CCC1CC2,inactive,
O=[N+]([O-])c1ccc(Oc2ccc(Cl)cc2Cl)cc1,,100 µM (active)

Compound,outcome,AC50
CCN(CC)CCO,inactive,
Cc1ccc(N)cc1,inactive,
CCCCCOC(=O)c1ccccc1C(=O)OCCCCC,inactive,
CS(=O)(=O)NC(=O)c1cc(Oc2ccc(C(F)(F)F)cc2Cl)ccc1[N+](=O)[O-],inactive,
COP(=S)(OC)SCN1C(=O)c2ccccc2C1=O,inactive,
O=C1CCCO1,inactive,
CC(C)(C)OOC(C)(C)CCC(C)(C)OOC(C)(C)C,,90.1 µM (active)
C1=Cc2cccc3cccc1c23,inactive,
CC(C)(OOC(C)(C)c1ccccc1)c1ccccc1,,48.7 µM (active)
[As]#[In],inactive,
Nc1ccc(Cc2ccc(N)cc2)cc1,inactive,
OCCCl,inactive,
Oc1ccccc1Cl,inactive,
O=P(OCCCl)(OCCCl)OCCCl,inactive,
ClC1=C(Cl)C2(Cl)C3C(Cl)C=CC3C1(Cl)C2(Cl)Cl (stereo not given),,100 µM (active)
CN(C)c1ccc(C(=O)c2ccc(N(C)C)cc2)cc1,inactive,
CN(C)[C@@H]1C(=O)C(C(N)=O)=C(O)[C@@]2(O)C(=O)C3=C(O)c4c(O)cccc4[C@@](C)(O)[C@H]3C[C@@H]12,,137 µM (active)
Cc1ccc(N=C=O)cc1N=C=O,inactive,
CCN(CC)N=O,inactive,
CN(C)c1ccccc1,inactive,
